# Source: PubChem BioAssay AID2314 (National Center for Advancing Translational Sciences (NCATS), 2010)
# Where “and” joins values, the source holds several entries; their conditions need not be identical. Equal values may be shown once. Out of some 300,000 compounds screened, about 37,000 (12%) were called active. Only a selection was taken, and actives are over-represented in it overall. A number with no mark means an inactive call. No stated cut-off is given here; in the data, active means max response mostly above about 13% (no sharp cut-off); inactive means mostly below about 14%.
# Experiment: Cycloheximide Counterscreen for Small Molecule Inhibitors of Shiga Toxin; further: read at 38.3 µM for the half of the compounds with a filed dose; 0% is about no effect
# Settings: cell reporter, cycloheximide protein synthesis inhibition counterscreen; active compounds read high
row,Structure (SMILES),max response
1,CC(NCc1cccs1)C(=O)Nc1cc(Cl)cc(Cl)c1 (stereo not drawn),-2.66%
2,CC1CC(C)CN(CCC(=O)Nc2ccc3c(c2)CCC3)C1 (stereo not drawn),-6.42%
3,O=C(Nc1cccc(O)c1)c1ccc(C(=O)c2ccccc2)o1,40.5% (active)
4,C=CCN(Cc1nc(-c2cc(OC)c3c(c2)OCO3)oc1C)C1CCS(=O)(=O)C1 (stereo not drawn),-2.18%
5,Cc1ccc(CSCC2Nc3ccc(C(=O)N4CCN(c5ccc(F)cc5)CC4)cc3NC2=O)cc1 (stereo not drawn),-5.97%
6,O=C(NC(=O)c1ccccc1N1CCCCC1)Nc1ccc(Br)cc1,-3.48%
7,CCCc1ccc(OCC(=O)NNC(=S)NC(=O)c2ccco2)cc1,-2.62%
8,O=C(COc1ccc(Cl)cc1)NCCS(=O)(=O)N1CCN(c2ccc(F)cc2)CC1,-2.81%
9,COc1ccccc1/C=C/C=N/NC(=O)CN1CCN(Cc2ccccc2)CC1,-1.49%
10,COCCCNC(=O)/C(C#N)=C/c1c(N2CCCCCC2)nc2ccccn2c1=O,5.95%
11,CCOc1ccccc1N1CCN(C(=O)c2ccc3[nH]c(C)c(C)c3c2)CC1,-2.02%
12,Cc1ccc(C)c(NS(=O)(=O)c2cc(Br)cnc2N)c1,-1.97%
13,COc1cccc(C(=O)Nc2nnc(S(=O)(=O)N(C)c3ccccc3)s2)c1,-2.81%
14,O=C(Nc1ccccc1Cl)/C(Cl)=C(\Cl)S(=O)c1ccccc1 (stereo not drawn),14.2%
15,CCCCNC(=O)CCn1nc(-c2ccc(Cl)cc2)ccc1=O,-0.835%
16,COc1cccc(CNc2nc(C(F)(F)F)nc3ccccc23)c1,-1.53%
17,CN(C)c1ccc(CNC(=O)CN2C(=O)COc3ccc(S(=O)(=O)N4CCCC4)cc32)cc1,9.54%
18,COc1cc(NC(=S)N2CCCC(C)C2)c(OC)cc1Cl (stereo not drawn),17.5% (active)
19,O=C(NCc1cccc(C(F)(F)F)c1)c1cccc(S(=O)(=O)N2CCN(Cc3ccccc3)CC2)c1,-5.35%
20,Cc1ccc2c(c1)N(CC(=O)N1CCCC(C)C1)C(=O)CO2 (stereo not drawn),-3.96%
21,C/C(CC(=O)Nc1cccc(F)c1)=N\NC(=O)C(=O)NC1CCCCC1,12.1% (active)
22,COc1ccc(C2=Nn3c(nnc3-c3ccccc3O)SC2)cc1,38.9% (active)
23,CC(O)c1ccc(OCCN(C)c2ccccn2)cc1 (stereo not drawn),55.9% (active)
24,COc1cccc(-n2nc(C(=O)N3CCN(Cc4ccccc4)CC3)c3ccccc3c2=O)c1,1.57%
25,CCc1ccc(Oc2coc3cc(O)ccc3c2=O)cc1,31.5% (active)
26,CC(C)(C)C1CCC(C(=O)NCC(c2cccs2)N2CCOCC2)CC1 (stereo not drawn),1.44%
27,CCCCCCNS(=O)(=O)c1ccccc1Br,-2.52% and 6.23%
28,CC1(C)NC(=O)N(CCCCSc2ccc(Cl)cc2)C1=O,6.3%
